Activity calls are given as the source filed them. The calls were made as follows: active = hit-call score of the fitted dose curve at least 0.9, where 1 is the maximum; inconclusive = response in the unintended direction; inactive = score below 0.9.
Assay: CPHEA_Stoker_NIS_Cytotoxicity: Cytotoxicity Assessment for CPHEA's Radioactive Iodide Uptake (RAIU) Assay for Sodium/Iodide Symporter (NIS) Inhibition, Stoker and Laws Labs (AID 2283897);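 as to AC50: active means loss of ATP signal versus DMSO meaning cytotoxicity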
Experimental: CPHEA_Stoker_NIS is a cell-based, single-readout assay that uses hNIS-HEK293T-EPA, a novel human kidney cell line expressing human NIS, with measurements taken at 2 hours after chemical dosing in a 96-well plate. This radioactive iodide uptake (RAIU) assay is used to identify inhibitors of NIS-mediated iodide uptake. A parallel cytoxicity assay (Cell Titer Glo, Promega) was also run in the same cell line.CPHEA_Stoker_NIS_Cytotoxicity is one of 2 assay components measured from the CPHEA_Stoker_NIS assay. It is designed to make measurements of atp content, a form of viability reporter, as detected with bioluminescence signals by Luciferase-coupled ATP quantitation technology.Data from the assay component CPHEA_Stoker_NIS_Cytotoxicity was analyzed at the endpoint, CPHEA_Stoker_NIS_Cytotoxicity, in the positive analysis fitting direction relative to DMSO as the negative control and baseline of activity. Using a type of viability reporter, measures of ATP content for loss-of-signal activity can be used to understand the viability. To generalize the intended target to other relatable targets, this assay endpoint is annotated to the cell cycle intended target family, where the subfamily is cytotoxicity.
hNIS-HEK293T-EPA cells were seeded with a MultiFlo FX dispenser (BioTek, Winooski, VT) into ScintiPlate-96 microplates (Perkin Elmer, Waltham, MA) at a density of 4.0x10^4 cells per well in 200uL growth media and incubated for 40 hours before experimentation. On day of the assay, carrier-free 125I (Perkin-Elmer, Waltham, MA; specific activity: 17.4Ci/mg) was diluted with Hanks' balanced salt solution (Sigma, St. Louis, MO) supplemented with 10mM HEPES (uptake buffer; pH 7.4) at 5uCi/mL (288pg 125I/mL uptake buffer; 2.30nM). The assay was initiated by washing cells twice with 200uL uptake buffer using a 96-well Tecan HydroSpeed plate washer (Tecan, Mannedorf, Switzerland). Uptake buffer (59.7uL) was then added back to each well. Chemical samples (350nL at 200X) were administered using the HDR tool as previously described to achieve a 1X chemical/0.5% final DMSO concentration with subsequent addition of 10uL of 125I dilution (final [125I]: 329pM; 2.88pg/well) for a final reaction volume of 70uL/well. Cells were incubated at room temperature for 2 hours and then washed twice with 200uL ice cold uptake buffer. All uptake buffer was aspirated from wells, plates were sealed, and read on a MicroBeta2 plate reader (Perkin Elmer, Waltham, MA) using a detection protocol to measure CPM corresponding to intracellular 125I concentration. Each chemical concentration (0.001, 0.01, 0.1, 1.0, 10, and 100uM) was assayed in triplicate with three independent biological replicate plates (3 sequential cell passages). Additionally, a concentration response of NaClO4 (0.001, 0.01, 0.1, 1.0, 10, and 100uM) served as a positive control inhibition curve on each RAIU assay plate. DMSO control wells were assayed on each plate as a measure of maximum iodide uptake for normalization and determination of intra- and inter-assay variation. (Toxicol In Vitro, 2017, 40:66-78).

With `O=C(c1ccccc1)C(O)c1ccccc1` (stereo not drawn) as the molecule, how does the outcome read?
Its outcome is “inactive”.

Which outcome does the source give for `O=CCc1ccccc1` here?
The outcome was “inactive”.

For `O=c1c(O)c(-c2ccc(O)cc2)oc2cc(O)cc(O)c12`, which outcome is on record?
The outcome was “inactive”.

With `c1ccc(Oc2ccccc2)cc1` as the molecule, how does the outcome read?
The outcome was “inactive”.

Which outcome does the source give for `COc1ccc(N=Nc2cc(C)c(N=Nc3ccc(S(=O)(=O)O)cc3)cc2OC)cc1` here?
The outcome was “inactive”.

Which outcome does the source give for `CC(CN=Cc1ccccc1O)N=Cc1ccccc1O` (stereo not drawn) here?
The outcome was “inactive”.

Which outcome does the source give for `C=C(C)C(=O)OCCOC1CC2CC1C1C=CCC21` (stereo not drawn) here?
Its outcome is “inactive”.

Which outcome does the source give for `O=[N+]([O-])c1ccc(O)cc1C(F)(F)F` here?
Its outcome is “inactive”.

With `BrCc1cccc(Oc2ccccc2)c1` as the molecule, how does the outcome read?
The outcome was “inactive”.

For `OCC#CCO`, which outcome is on record?
The outcome was “inactive”.

Which outcome does the source give for `CCCCCCCCc1ccc(S(=O)(=O)O)cc1` here?
The outcome was “inactive”.

With `CCCCCCCCCCCCN1CCCCCC1=O` as the molecule, how does the outcome read?
Its outcome is “inactive”.

Which outcome does the source give for `CCCCCCC(=O)c1ccccc1` here?
Its outcome is “inactive”.

Which outcome does the source give for `CCc1cc(C(C)(C)C)c(O)c(C(C)(C)C)c1` here?
Its outcome is “inactive”.

For `CCOc1ccc(N=Nc2ccc(C=Cc3ccc(N=Nc4ccc(OCC)cc4)cc3S(=O)(=O)O)c(S(=O)(=O)O)c2)cc1`, which outcome is on record?
The outcome was “inactive”.

For `O=C(CC(=O)c1ccccc1)c1ccccc1`, which outcome is on record?
The outcome was “inactive”.

With `C[C@H]1O[C@@H](O[C@H]2[C@@H](O)C[C@H](O[C@H]3[C@@H](O)C[C@H](O[C@H]4CC[C@@]5(C)[C@H](CC[C@@H]6[C@@H]5C[C@@H](O)[C@]5(C)[C@@H](C7=CC(=O)OC7)CC[C@]65O)C4)O[C@@H]3C)O[C@@H]2C)C[C@H](O)[C@@H]1O` as the molecule, how does the outcome read?
The outcome was “inactive”.

Which outcome does the source give for `CCCCCCCCSCCO` here?
The outcome was “inactive”.

For `C=C1CC[C@H](O)C/C1=C/C=C1\CCC[C@]2(C)[C@@H]([C@H](C)/C=C/[C@H](C)C(C)C)CC[C@@H]12`, which outcome is on record?
The outcome was “inactive”.

With `[O-]n1ccccc1=S.[O-]n1ccccc1=S.[Zn+2]` as the molecule, how does the outcome read?
The outcome was “inactive”.

For `CCCCCCCCC=CCCCCCCCC1=NCCN1CCO`, which outcome is on record?
The outcome was “inactive”.

With `Cc1ccc(S(=O)(=O)Oc2ccc(N=Nc3ccc(-c4ccc(N=Nc5c(O)ccc6cc(S(=O)(=O)O)cc(S(=O)(=O)O)c56)c(C)c4)cc3C)cc2)cc1` as the molecule, how does the AC50 read?
Its AC50 is 13 µM (active).

With `CCCCCCCCCCCCCCN(CCO)CCO` as the molecule, how does the outcome read?
The outcome was “inactive”.

Which outcome does the source give for `Clc1ccc(C(c2ccccc2Cl)C(Cl)Cl)cc1` (stereo not drawn) here?
The outcome was “inactive”.

With `OC[C@H]1O[C@@H]2O[C@H]3[C@H](O)[C@@H](O)[C@@H](O[C@H]4[C@H](O)[C@@H](O)[C@@H](O[C@H]5[C@H](O)[C@@H](O)[C@@H](O[C@H]6[C@H](O)[C@@H](O)[C@@H](O[C@H]7[C@H](O)[C@@H](O)[C@@H](O[C@H]8[C@H](O)[C@@H](O)[C@@H](O[C@H]9[C@H](O)[C@@H](O)[C@@H](O[C@H]1[C@H](O)[C@H]2O)O[C@@H]9CO)O[C@@H]8CO)O[C@@H]7CO)O[C@@H]6CO)O[C@@H]5CO)O[C@@H]4CO)O[C@@H]3CO` as the molecule, how does the outcome read?
Its outcome is “inactive”.

With `CCCCCC(C=O)=Cc1ccccc1` as the molecule, how does the outcome read?
The outcome was “inactive”.

With `CCOC(=O)[C@@H](C)Oc1ccc(Oc2nc3ccc(Cl)cc3o2)cc1` as the molecule, how does the outcome read?
Its outcome is “inactive”.

For `CCCCC(CC)COC(=O)c1ccc(O)cc1` (stereo not drawn), which AC50 is on record?
Its AC50 is 83.9 µM (active).

Source: PubChem BioAssay (EPA / NIEHS)
